# Assay results from PubChem BioAssay (Tox21).
# Results filed as inconclusive are left out. A call without a number means that no potency is given here. The source made the active and inactive calls. Unless noted, calls come from the whole dose curve; as a rule, active = well fitted curve in the direction sought with a large enough effect in the repeat runs; inconclusive = weak or mixed curves; inactive = no such curve, though single readings can be large; an effect the other way counts as inactive or inconclusive.
# Key:
# [1] = qHTS assay for small molecules that induce genotoxicity in human embryonic kidney cells expressing luciferase-tagged ATAD5 (AID 651632); conditions: HEK293T ATAD5-luciferase induction, 16 h; series mostly up to 83.3 µM; note: nearly all actives have a fitted effect of over 15% in size; note: potency is the fitted concentration of half-maximal effect
# Summary of the method: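 ATAD5-luc HEK293T, 2,000 cells/well; cpd or DMSO pin-transferred; 16 hr, 37C/5% CO2; Amplite 30 min RT; luminescence.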
# [2] = qHTS assay for small molecule agonists of the p53 signaling pathway - cell viability (AID 651633; calls by dose curve; note: nearly all actives have a fitted effect of over 30% in size; note: potency is the fitted concentration of half-maximal effect); conditions: p53RE-bla HCT-116 viability, ATP luminescence, 16 h; series mostly up to 83.3 µM
# Summary of the method: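 Viability counter-read: CellTiter-Glo luminescence (30 min, room temperature) in the same p53RE-bla plates. These plates had been exposed to compounds for 16 h at 37 C.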
# [3] = qHTS assay for small molecules that induce genotoxicity in human embryonic kidney cells expressing luciferase-tagged ATAD5 - cell viability (AID 651634; calls by dose curve; note: nearly all actives have a fitted effect of over 25% in size; note: potency is the fitted concentration of half-maximal effect); conditions: HEK293T ATAD5-luc cells viability, CellTiter-Fluor, 15.5 h; series mostly up to 83.3 µM
# Summary of the method: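 Fluorescence from CellTiter-Fluor, reporting protease activity within live cells, served as the viability read-out. HEK293T cells carrying luciferase-tagged ATAD5 had been treated with compound for 15.5 hr at 37C.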
# [4] = qHTS assay for small molecule disruptors of the mitochondrial membrane potential - cell viability (AID 720634; calls by dose curve; note: nearly all actives have a fitted effect of over 20% in size; note: potency is the fitted concentration of half-maximal effect); conditions: HepG2 viability, ATP luminescence (CellTiter-Glo), 1 h; series mostly up to 83.2 µM
# Summary of the method: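 Cells: HepG2, 2,000/well, attached overnight. Compound 1 hr, 37 C/5% CO2. +m-MPI dye, +CellTiter-Glo 30 min RT. Readout: luminescence (ATP).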
# [5] = qHTS assay for small molecule disruptors of the mitochondrial membrane potential (AID 720635); conditions: HepG2 mitochondrial membrane potential, Mito-MPS dye ratio; series mostly up to 83.2 µM; note: potency is the fitted concentration of half-maximal effect
# Summary of the method: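 Mitochondrial membrane potential tracked with Mito-MPS dye, red aggregates (ex 540/em 590 nm) against green monomers (ex 490/em 535 nm). Compound treatment 1 hr at 37C, dye 30 min in HepG2.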
# [6] = qHTS assay to test for compound auto fluorescence at 590 nm (red) in HepG2 cells (AID 720674); conditions: HepG2 autofluorescence, red 540/590 nm, 1 h; series mostly up to 91.3 µM
# Summary of the method: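 Red autofluorescence (Ex/Em 540/590 nm, Rose Bengal sodium equivalents) was measured in HepG2 cells, 2,000 per well in MEM plus 10% FBS, plated overnight at 37 C. Readings were taken 1 hr after adding 23 nL compound or DMSO, at 37 C and 5% CO2.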
# [7] = qHTS assay to test for compound auto fluorescence at 535 nm (green) in HepG2 cells (AID 720675); conditions: green autofluorescence 485/535 nm, 1 h; series mostly up to 91.3 µM
# [8] = qHTS assay to test for compound auto fluorescence at 460 nm (blue) in HEK293 cells (AID 720678); conditions: blue autofluorescence 405/460 nm; series mostly up to 91.3 µM
# Summary of the method: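 Measured: blue fluorescence (Ex 405/Em 460 nm) of compound-treated HEK293 cells, incubated overnight at 37C with 5% CO2 and scaled to triamterene equivalents.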
# [9] = qHTS assay to test for compound auto fluorescence at 590 nm (red) in HEK293 cells (AID 720679); conditions: red autofluorescence 540/590 nm; series mostly up to 91.3 µM
# Summary of the method: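 Using HEK293 cells at 2,000 per well, the screen added 23 nL of each compound after cell attachment and incubated overnight (37C, 5% CO2). The plate reader then captured red-label fluorescence, Ex/Em 540/590nm.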
SMILES,Potency [1],Potency [2],Potency [3],Potency [4],Potency [5],outcome [6],outcome [7],Potency [8],outcome [9],"fluorescence, relative to Rose Bengal [6]","fluorescence, % of fluorescein control [7]","fluorescence, % of triamterene [8]","fluorescence, % of fluorescent control [9]"
CCC(C)(C)OC,inactive,inactive,inactive,inactive,inactive,inactive,inactive,inactive,inactive,–,–,–,–
N#CCc1ccc(Cl)cc1Cl,inactive,inactive,inactive,inactive,–,–,inactive,inactive,inactive,–,–,–,–
CC(=O)OCC(=O)NCCCOc1cccc(CN2CCCCC2)c1,inactive,inactive,inactive,inactive,inactive,inactive,inactive,inactive,inactive,–,–,–,–
Cc1c(C)c2c(c(C)c1OC(=O)CCC(=O)OCCO)CC[C@@](C)(CCC[C@H](C)CCC[C@H](C)CCCC(C)C)O2,inactive,21.1 µM (active),23.7 µM (active),inactive,inactive,–,inactive,inactive,–,–,–,–,–
O=C(OCC(O)CO)c1ccccc1Nc1ccnc2cc(Cl)ccc12 (stereo unspecified),inactive,inactive,inactive,inactive,–,–,–,–,–,0.0018% [at 18.6 µM] (inactive),0.0219% [at 18.6 µM] (inactive),0.52% [at 18.6 µM] (inactive),-0.0042% [at 18.6 µM] (inactive)
CC1=C(CC=O)C(C)(C)CCC1,inactive,inactive,inactive,inactive,–,inactive,inactive,inactive,inactive,–,–,–,–
COc1ncnc(NS(=O)(=O)c2ccc(N)cc2)c1OC,inactive,inactive,inactive,inactive,inactive,inactive,inactive,inactive,inactive,–,–,–,–
CN(C)CCN1C(=O)c2ccccc2N(C)c2ccccc21,inactive,inactive,inactive,inactive,–,inactive,inactive,inactive,inactive,–,–,–,–
O=c1cc(-c2ccccc2)oc2cc(O)cc(O)c12,inactive,inactive,inactive,30.6 µM (active),3.86 µM (active),inactive,inactive,inactive,inactive,–,–,–,–
CC(CN(C)C)C(C)(O)Cc1ccc(Cl)cc1 (stereo unspecified),inactive,inactive,inactive,inactive,inactive,inactive,inactive,inactive,inactive,–,–,–,–
c1ccc(C[n+]2cccc3ccccc32)cc1,inactive,inactive,inactive,inactive,–,inactive,inactive,inactive,–,–,–,–,–
CC(=O)Oc1ccc([N+](=O)[O-])cc1CCl,inactive,inactive,30.6 µM (active),inactive,54.5 µM (active),inactive,inactive,inactive,inactive,–,–,–,–
NNC(=O)CP(=O)(c1ccccc1)c1ccccc1,inactive,inactive,inactive,inactive,–,–,inactive,inactive,inactive,–,–,–,–
C=CC(C)(CCC=C(C)C)OC(=O)CC(C)C (stereo unspecified),inactive,inactive,inactive,inactive,inactive,inactive,inactive,inactive,inactive,–,–,–,–
Oc1cc2c(cc1O)[C@H]1c3ccc(O)c(O)c3OC[C@@]1(O)C2,inactive,inactive,69.4 µM (active),inactive,–,inactive,inactive,inactive,inactive,–,–,–,–
C1COC1,inactive,inactive,inactive,inactive,inactive,inactive,inactive,–,–,–,–,–,–
C=C(C)C(=O)OCCOCCOC(=O)C(=C)C,inactive,–,inactive,inactive,inactive,–,inactive,inactive,–,–,–,–,–
O=C(CCCN1CC=C(n2c(=O)[nH]c3ccccc32)CC1)c1ccc(F)cc1,inactive,–,inactive,inactive,inactive,inactive,inactive,inactive,inactive,–,–,–,–
Nc1ccc(N=Nc2ccccc2)c(N)c1,2.12 µM (active),inactive,–,47.5 µM (active),4.75 µM (active),inactive,inactive,inactive,–,–,–,–,–
C/C=C\C/C=C/CCCCCCCCOC(C)=O,inactive,–,inactive,inactive,inactive,inactive,inactive,inactive,inactive,–,–,–,–
C[C@@H]1CC(=O)NN=C1c1ccc(NN=C(C#N)C#N)cc1,inactive,6.68 µM (active),23.7 µM (active),–,23.7 µM (active),inactive,inactive,inactive,inactive,–,–,–,–
CCCCN1CCCC1C(=O)Nc1c(C)cc(C)cc1C (stereo unspecified),inactive,–,inactive,inactive,–,inactive,inactive,inactive,inactive,–,–,–,–
O=c1cc(-c2ccccc2)oc2ccc3ccccc3c12,0.077 µM (active),–,inactive,24.3 µM (active),8.63 µM (active),inactive,inactive,–,inactive,–,–,–,–
